IL2 activator – IL-2 activation. IL-2 activation reporter assay, cell-based qHTS; stimulated with anti-CD3/CD4/CD28 beads; in transgenic mouse T cells. activation, % (series mostly up to about 46 µM). 360,000 tested, 0.065% active. AID 652025; in the data active means activation above about 50%; inconclusive means mostly about 30% to 49%; further: 0% is about no effect
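EGFP and DsRed fluorescence is measured by plate cytometry in unstimulated transgenic mouse T cells exposed to compound for 60 minutes, then stimulated 18 hours at 37 degrees C with anti-CD3/anti-CD4 beads plus anti-CD28.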
PKM2 act – PKM2 (human) enzyme activation. Potency, µM (doses to about 57.5 µM), for inactives: at the top dose activation, hits mostly activators. 260,000 tested, 0.34% active. AID 1631. purified PKM2, Kinase-Glo ATP luminescence, activation; response scale: 0% is enzyme alone, no compound. P14618; further: potency means the concentration at half of the fitted maximal effect; on the % scale 0 is the no-effect control and ±100 the full control effect; nearly all actives have a fitted effect of over 55% in size
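Purified hPK-M2 (>95% pure) converted ADP (0.1 mM final) to ATP with 0.5 mM PEP in 50 mM imidazole pH7.2, KCl, MgCl2, Tween 20, BSA; 1 h at room temperature. ATP detected by Kinase-Glo luminescence.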
Rango dissoc inh – inhibition of RanGTP-driven Rango-importin beta dissociation; Biochemical FRET Rango-importin beta, RanGTP-induced dissociation; Potency, µM (highest dose often 46.1 µM), for the others: at the highest dose activity change, negative = inhibition; 340,000 tested, 0.071% active; calls by dose curve; further: potency means the concentration at half of the fitted maximal effect; % of control where 0% means no effect; nearly all actives have a fitted effect of over 45% in size
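FRET read at 45 min, room temperature: inhibitors block the CFP/YFP signal rise when RanGTP (0.6 uM Ran, 2 mM GTP, 0.2 uM RCC1) frees Rango (0.1 uM) from importin beta (0.25 uM). Pre-read after 5 min compound exposure flags interference.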
AT treatment – potential ataxia-telangiectasia treatment. F2112 A-T fibroblasts, KAP-1 phosphorylation AlphaLISA; neocarzinostatin DNA damage 30 min before lysis. Potency, µM (top dose mostly 57.5 µM), for the others: top-dose activation, usual class: activators. 320,000 tested, 0.19% active. AID 485349; further: potency means the concentration at half of the fitted maximal effect; % of control where 0% means no effect; nearly all actives have a fitted effect of over 45% in size
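hTERT-immortalized A-T patient fibroblasts (F2112), 500 cells/well in OPTI-MEM, 1% FBS, got compounds for 60 min, then NCS for 30 min at 37C. Lysates were then assayed for phospho-KAP-1 by AlphaLISA (anti-pKAP1 donor, anti-KAP1 acceptor beads), 6 hr at 25C.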
Rango complex inh – Rango-importin beta binding inhibition. Q14974. Rango CFP/YFP FRET sensor + importin beta, 45 min. Potency, µM (titrated, usually from 92.2 µM), for the others: at the highest dose inhibition of complex formation. 340,000 tested, 0.031% active. AID 540263; calls by dose curve;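 further: potency means the concentration at half of the fitted maximal effect; 0% = DMSO wells and 100% = buffer wells lacking importin beta; nearly all actives have a fitted effect of over 15% in size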
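Inhibition scored from the CFP 486 nm/YFP 530 nm FRET ratio 45 min after adding 0.125 microM importin beta to 50 nM Rango biosensor preincubated 5 min with compound (room temperature, PBS with DTT, Tween-20, BSA). No-importin wells as positive control.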
HeLa tox – reduces HeLa cell viability in PKM2 activator counter-screen. 230 tested, under 10 active. activity change, negative = cytotoxicity, % at 57.5 µM. AID 1898. HeLa viability, CellTiter-Glo ATP luminescence, 24 h. shares compounds with PKM2 act; further: % of control where 0% means no effect
The depositor's hits bear a star; u = inconclusive; x = not tested or not shown. In the library only some 0.59% were active in any assay of this set; here they are far more common. Unless noted, the call rests on the fitted dose curve; in most records, active means well fitted curve in the direction sought with a large enough effect; inconclusive means small, poorly fitted or top-dose-only effect, or another doubt; inactive means no such curve, though single readings can be large; an effect the other way counts as inactive or inconclusive.

SMILES | IL2 activator | PKM2 act | Rango dissoc inh | AT treatment | Rango complex inh | HeLa tox
CCCCn1c(N)c(N(CCC(C)C)C(=O)CSc2nc3ccccc3n2C)c(=O)[nH]c1=O | -3 | x | u | x | u | x
CC1(C)CCc2cc(S(=O)(=O)N3CCN(S(=O)(=O)c4c(F)cccc4F)CC3)ccc2O1 | 8 | x | -5% | 1% | -2% | -21
O=C(O)CSCC(=O)N1CCN(S(=O)(=O)c2ccccc2)CC1 | 2 | -1% | 4% | 1% | -1% | x
CC(=O)N1N=C(c2ccncc2)CC1c1ccccc1O (stereo unspecified) | 1 | 4.5µM* | 14% | 10% | 0% | -4
Nc1nc2ccc(S(=O)(=O)c3ccc4nc(N)sc4c3)cc2s1 | 0 | 14µM* | 3% | 1% | -1% | 0
CN1CCOc2ccc(S(=O)(=O)N3CCN(S(=O)(=O)c4c(F)cccc4F)CC3)cc21 | x | x | x | 5% | x | 4
O=C(COc1ccc(F)cc1)NNC(=O)Cn1ccc(C(F)(F)F)n1 | 6 | x | -5% | -7% | 0% | x
CC(C)CC1C(=O)N(Cc2cn(Cc3ccco3)nn2)CCS(=O)(=O)N1Cc1ccc(-c2ccc(F)cc2)cc1 (stereo unspecified) | -3 | x | x | x | x | x
O=C1NC(=O)c2cc(Br)cc3cccc1c23 | -1 | 5% | -10% | 0% | -4% | x
CCCC(=O)N1CCC1(C)C(=O)Nc1cc(OC)ccc1OC (stereo unspecified) | 0 | x | x | x | x | x
CCC[C@H]1CC(=O)C=C(c2ccsc2)ON1C(=O)OC(C)(C)C | 0 | x | -15% | x | -2% | x
COc1ccc(CCNc2ccc(S(=O)(=O)N3CCCC3)cc2[N+](=O)[O-])cc1 | -4 | 3.2µM* | 15% | -7% | 7% | -4
O=C(c1ccc2c(c1)OCCO2)N1CCN(S(=O)(=O)c2c(F)cccc2F)CC1 | 1 | x | -14% | 6% | 0% | u
O=C(c1ccc2c(c1)OCO2)N1CCN(S(=O)(=O)c2ccc(Br)cc2Cl)CC1 | 0 | x | 0% | 11% | -2% | x
COc1ccc(N2CCN(S(=O)(=O)CCNC(=O)c3cc(=O)c4ccccc4o3)CC2)cc1 | 0 | x | 1% | -9% | 0% | x
Cc1ccc(C)c2[nH]c(=O)c(CN(Cc3ccco3)C(=O)Nc3ccccc3)cc12 | -1 | 7.9µM* | 1% | -10% | 1% | u
Cn1cnc([N+](=O)[O-])c1Sc1nc(N)nc2c1ncn2C1CC(O)C(CO)O1 (stereo unspecified) | -3 | x | -4% | x | 0% | x
CCOc1ccccc1N1CCN(C(=O)c2ccc(S(=O)(=O)Nc3ccccc3)cc2)CC1 | -1 | x | -3% | -5% | 0% | x
Cc1oc(=O)c(NC(=O)c2ccc(Cl)cc2)cc1C(=O)c1ccccc1 | -1 | 6.3µM* | 25% | -8% | 2% | 2
CC(=O)Nc1cc2c(s1)c1cnn(Cc3ccccc3F)c(=O)c1n2C | x | x | x | -13% | x | 2
CCCN1C(=O)S/C(=C/c2ccc(N3CCOCC3)o2)C1=O | 23 | 1µM* | u | -19% | u | 0
Nc1ccc(S(=O)(=O)c2cccc(N)c2)cc1 | 0 | 26% | -7% | 1% | 6% | x
Cn1c2ccsc2c2cnn(Cc3ccc(F)cc3)c(=O)c21 | x | x | x | 5% | x | x
CN(c1ccc(C(=O)NCc2ccc3c(c2)OCO3)cc1)S(C)(=O)=O | -2 | -3% | -15% | -2% | -2% | x
CCOc1ccc(C(=O)N2CCN(Cc3ccccc3)CC2)cc1 | 1 | 5.6µM* | 0% | 4% | 9% | 0
Cc1ccc(-n2cc(S(=O)(=O)c3ccc(C)cc3)[nH]c2=O)cc1 | -2 | 7.1µM* | -14% | -7% | 0% | 4
CCN1C(=O)c2cccc3c(S(=O)(=O)Nc4ccccc4)ccc1c23 | -2 | 4µM* | u | 6% | u | u
C(=C\c1ccc2ccccc2n1)/c1ccccc1 | 0 | -46% | 9% | 3% | 0% | x
